Laboratory results as given in PubChem BioAssay AID1159580 (chemical genetic matrix, 2015).
Values joined by “and” are separate entries in the source; they are usually repeats but may differ in a detail not shown here. Equal values may be shown once. Out of some 5,500 compounds screened, about 2,000 (36%) were called active. About 18% were inconclusive and are not listed. Rule as the data show it: active = normalized growth mostly below about 0.91 (no sharp cut-off); inconclusive = no clear call, values can overlap the other calls; inactive = mostly above about 0.92. The list shows a part of the results.

Experiment: chemical genetic growth profiling, strain panel (AID 1159580);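 also: tested at 20 µM; growth read once vehicle control cultures reached saturation at 30 °C; 1 = growth at the plate median or of vehicle wells; lower values mean less growth of the strain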
Conditions: S. cerevisiae deletion strains, growth OD

Measured: normalized growth

COc1ccc([C@H]2Oc3cc(OC)cc(OC)c3C[C@H]2O)cc1
inactive: locus YAL013W, strain DEP1, hits give low values 1.01 | locus YAL021C, strain ccr4, hits give low values 1 | locus YAL026C, strain drs2, hits give low values 0.995 | locus YAL030W, strain snc1, hits give low values 0.993 | locus YBL061C, strain skt5, hits give low values 0.997 | locus YBR009C, strain hhf1, hits give low values 1.01 | locus YBR021W, strain FUR4, hits give low values 1.06 | locus YBR023C, strain chs3, hits give low values 1 | locus YBR171W, strain sec66, hits give low values 0.98 | locus YBR229C, strain ROT2, hits give low values 1 | locus YBR231C, strain swc5, hits give low values 1.01 | locus YBR279W, strain paf1, hits give low values 0.994 | locus YCL011C, strain gbp2, hits give low values 0.997 | locus YCL016C, strain dcc1, hits give low values 1 | locus YCL029C, strain bik1, hits give low values 1.01 | locus YCL061C, strain MRC1, hits give low values 0.987 | locus YCL069W, strain vba3, hits give low values 0.996 | locus YCR088W, strain abp1, hits give low values 0.999 | locus YDL005C, strain med2, hits give low values 0.996 | locus YDL035C, strain GPR1, hits give low values 1.05 | locus YDL040C, strain nat1, hits give low values 1 | locus YDL074C, strain BRE1, hits give low values 1.12 | locus YDL101C, strain DUN1, hits give low values 1.01 | locus YDL185W, strain tfp1, hits give low values 1.01 | locus YDL192W, strain arf1, hits give low values 1 | locus YDR001C, strain nth1, hits give low values 0.998 | locus YDR069C, strain doa4, hits give low values 1.01 | locus YDR101C, strain arx1, hits give low values 0.983 | locus YDR137W, strain rgp1, hits give low values 0.867 | locus YDR159W, strain sac3, hits give low values 0.998 | locus YDR162C, strain NBP2, hits give low values 1.03 | locus YDR195W, strain ref2 1.05 | locus YDR297W, strain sur2, hits give low values 1 | locus YDR318W, strain mcm21, hits give low values 1 | locus YDR334W, strain swr1, hits give low values 1.01 | locus YDR335W, strain msn5, hits give low values 1 | locus YDR388W, hits give low values 1.01 | locus YDR392W, strain spt3, hits give low values 0.948 | locus YDR502C, strain sam2, hits give low values 1.01 | locus YEL003W, strain gim4, hits give low values 0.996 | locus YEL037C, strain rad23, hits give low values 0.989 | locus YEL061C, strain CIN8 (second series), hits give low values 1 | locus YEL061C, strain CIN8, hits give low values 1.02 | locus YER015W, strain faa2, hits give low values 1 | locus YER016W, strain bim1, hits give low values 0.994 | locus YER110C, hits give low values 0.987 | locus YER111C, strain swi4, hits give low values 0.998 | locus YER155C, strain BEM2 (second series), hits give low values 1.01 | locus YER155C, strain BEM2, hits give low values 1 | locus YER167W, strain BCK2, hits give low values 1 | locus YFR010W, strain ubp6, hits give low values 1.01 | locus YGL078C, strain dbp3, hits give low values 1.02 | locus YGL086W, strain mad1, hits give low values 0.999 | locus YGL167C, strain pmr1, hits give low values 0.989 | locus YGL173C, strain kem1, hits give low values 1 | locus YGL227W, strain vid30, hits give low values 1 | locus YGL240W, strain doc1, hits give low values 1.01 | locus YGL248W, strain PDE1, hits give low values 1.05 | locus YGL253W, strain hxk2, hits give low values 0.996 | locus YGR135W, strain pre9, hits give low values 1.07 | locus YGR252W, strain gcn5, hits give low values 1.08 | locus YHR013C, strain ard1, hits give low values 1.05 | locus YHR027C, strain rpn1, hits give low values 0.992 | locus YHR030C, strain SLT2, hits give low values 0.985 | locus YHR079C, strain IRE1 (second series), hits give low values 1.02 | locus YHR079C, strain IRE1, hits give low values 0.994 | locus YHR094C, strain hxt1, hits give low values 1.01 | locus YHR129C, strain ARP1, hits give low values 1.02 | locus YHR142W, strain chs7, hits give low values 0.981 | locus YHR200W, strain rpn10, hits give low values 1.03 | locus YIL066C, strain RNR3, hits give low values 1.02 | locus YIL073C, strain SPO22, hits give low values 1.07 | locus YIL125W, strain kgd1, hits give low values 1 | locus YIR030C, strain dcg1, hits give low values 0.99 | locus YJL092W, strain hpr5, hits give low values 0.997 | locus YJL095W, strain BCK1 (second series), hits give low values 1 | locus YJL095W, strain BCK1, hits give low values 1.04 and 1 | locus YJL115W, strain asf1, hits give low values 1.01 | locus YJL129C, strain trk1, hits give low values 1.04 | locus YJL134W, strain LCB3, hits give low values 1 | locus YJL154C, strain vps35, hits give low values 0.989 | locus YJL164C, strain tpk1, hits give low values 1.01 | locus YJL166W, strain qcr8, hits give low values 0.994 | locus YJL168C, strain set2, hits give low values 1 | locus YJL187C, strain SWE1 (second series), hits give low values 1.03 | locus YJL187C, strain SWE1, hits give low values 1 | locus YJR043C, strain POL32, hits give low values 1.08 | locus YJR066W, strain TOR1, hits give low values 0.938 | locus YKL009W, strain mrt4, hits give low values 1.03 | locus YKL068W, hits give low values 1 | locus YKL085W, strain MDH1 (second series), hits give low values 0.99 | locus YKL085W, strain MDH1, hits give low values 0.99 | locus YKL160W, strain elf1, hits give low values 0.994 | locus YKL190W, strain CNB1, hits give low values 1.02 | locus YKR001C, strain vps1, hits give low values 0.99 | locus YKR026C, strain gcn3, hits give low values 0.999 | locus YKR091W, strain srl3, hits give low values 1 | locus YLL001W, strain dnm1, hits give low values 0.988 | locus YLL026W, hits give low values 1 | locus YLL041C, strain sdh2, hits give low values 0.985 | locus YLR027C, strain aat2, hits give low values 0.997 | locus YLR039C, strain RIC1, hits give low values 1.1 | locus YLR058C, strain SHM2, hits give low values 1.01 | locus YLR102C, strain apc9, hits give low values 0.997 | locus YLR113W, strain HOG1, hits give low values 0.983 | locus YLR221C, strain rsa3, hits give low values 1 | locus YLR258W, strain gsy2, hits give low values 0.995 | locus YLR262C, strain YPT6 (second series), hits give low values 0.914 | locus YLR268W, strain sec22, hits give low values 1.01 | locus YLR320W, strain mms22, hits give low values 0.999 | locus YLR342W, strain FKS1 (second series), hits give low values 0.997 | locus YLR342W, strain FKS1, hits give low values 0.994 | locus YLR357W, strain rsc2, hits give low values 1.07 | locus YLR370C, strain arc18, hits give low values 0.99 | locus YLR371W, strain rom2, hits give low values 1.04 | locus YLR384C, strain iki3, hits give low values 0.994 | locus YLR418C, strain cdc73, hits give low values 1.06 | locus YML016C, strain PPZ1, hits give low values 0.998 | locus YML032C, strain rad52, hits give low values 1.01 | locus YML120C, strain ndi1, hits give low values 1.01 | locus YML124C, strain tub3, hits give low values 1 | locus YMR058W, strain fet3, hits give low values 0.997 | locus YMR078C, strain ctf18, hits give low values 1.01 | locus YMR125W, strain sto1, hits give low values 1.01 | locus YMR129W, hits give low values 1 | locus YMR205C, strain PFK2, hits give low values 1.02 | locus YMR223W, strain ubp8, hits give low values 1 | locus YMR231W, strain pep5, hits give low values 0.989 | locus YMR307W, strain GAS1, hits give low values 1.31 | locus YNL067W, strain RPL9B, hits give low values 1.02 | locus YNL071W, strain lat1, hits give low values 0.994 | locus YNL183C, strain NPR1, hits give low values 0.932 | locus YNL209W, strain ssb2, hits give low values 0.994 | locus YNL233W, strain BNI4, hits give low values 1.06 | locus YNL248C, strain rpa49, hits give low values 1.01 | locus YNL250W, strain rad50, hits give low values 1.05 | locus YNL271C, strain bni1, hits give low values 0.995 | locus YNL298W, strain CLA4, hits give low values 0.975 | locus YNL307C, strain MCK1, hits give low values 1.02 | locus YNL322C, strain KRE1 (second series), hits give low values 1 | locus YNL322C, strain KRE1, hits give low values 1.01 | locus YNR049C, strain mso1, hits give low values 1 | locus YNR052C, strain pop2, hits give low values 1.02 | locus YOL012C, strain htz1 1.39 | locus YOL147C, strain pex11, hits give low values 0.994 | locus YOR001W, strain rrp6, hits give low values 0.992 | locus YOR061W, strain CKA2, hits give low values 1 | locus YOR069W, strain VPS5, hits give low values 0.996 | locus YOR070C, strain gyp1, hits give low values 0.99 | locus YOR080W, strain dia2, hits give low values 1.01 | locus YOR083W, strain WHI5, hits give low values 0.993 | locus YOR106W, strain vam3, hits give low values 0.999 | locus YOR136W, strain idh2, hits give low values 1 | locus YOR144C, strain elg1, hits give low values 1 | locus YOR184W, strain ser1, hits give low values 0.94 | locus YOR231W, strain MKK1, hits give low values 1 | locus YOR265W, strain rbl2, hits give low values 0.999 | locus YOR270C, strain vph1, hits give low values 0.976 | locus YOR290C, strain snf2, hits give low values 1.01 | locus YOR316C, strain cot1, hits give low values 1.02 | locus YPL051W, strain arl3, hits give low values 0.984 | locus YPL055C, strain LGE1, hits give low values 1.09 | locus YPL078C, strain atp4, hits give low values 0.995 | locus YPL106C, strain sse1, hits give low values 1.07 | locus YPL240C, strain hsp82, hits give low values 0.986 | locus YPL256C, strain CLN2, hits give low values 0.972 | locus YPR119W, strain clb2, hits give low values 0.99 | locus YPR141C, strain kar3, hits give low values 0.998 | locus YPR163C, strain tif3, hits give low values 1.01 | locus YPR167C, strain met16, hits give low values 1.01 | strain wtn01, hits give low values 0.992
